PubChem BioAssay

Test system: Lefty1
Experiment: Lefty1 protein binding to printed compounds – biochemical, small-molecule microarray, 635/667 nm fluorescence, primary screen (AID 1139)
Conditions: fluorescence 635/667, higher = more signal

SMILES	composite z-score
CCN1C(=O)[C@@H]2[C@H]3C(=CC[C@@H]2C1=O)C1(OCCCO1)[C@H]1O[C@H]1[C@H]3O	0.946
CCOC(=O)[C@H](Cc1ccccc1)NC(=O)CCC1CC(OC(=O)NCCc2ccc(F)cc2)CC2(CCCC(COC(=O)NCCc3ccccc3OC)O2)O1 (stereo partly specified)	1.11
CCOC(=O)NN=C1C[C@@H](O)[C@@H](O)[C@@H]2[C@@H]3C(=O)N(c4cccc(Oc5ccccc5)c4)C(=O)[C@@H]3CC[C@H]12	0.365
CCCCC#C[C@@H]1C=C[C@H](Oc2ccc(C(=O)OC)cc2)[C@@H](COC(=O)OCC)O1	0.309
CCCNC(=O)OC[C@H]1O[C@H](CCON=C(C)CCN2CCc3nc(CC)c(CC)cc3C2)C=C[C@@H]1Oc1ccc(OC)cc1	0.374
CCC1=NOC(CCC2CC(OC(=O)NCc3cccc4c3OCO4)CC3(CCCC(COC(=O)NCCc4ccccc4OC)O3)O2)C1 (stereo unspecified)	-0.0134
CO[C@@H]1COC(=O)CC=C[C@H](C)[C@H](OC)COC(=O)[C@H](C)NC(=O)CC=C[C@H]1C	1.64
C#CCCCON=C1C[C@@H](O)[C@@H](O)[C@@H]2[C@@H]3C(=O)N(C(C)(C)C)C(=O)[C@@H]3CC[C@H]12	-0.912
CCOC(=O)[C@H](Cc1ccccc1)NC(=O)CCC1CC(OC(=O)NCc2ccc3c(c2)OCO3)CC2(CCCC(COC(=O)NCCC(C)C)O2)O1 (stereo partly specified)	0.722
COC(=O)CC=C[C@@H](C)[C@@H](C=NO[C@H](C)c1cn([C@H](CO)Cc2ccccc2)nn1)NS(=O)(=O)c1ccc(C)cc1	0.19
CCN1C(=O)[C@H]2[C@H]3[C@H](O)[C@H](O)CC(=O)[C@@H]3CC[C@H]2C1=O	0.547
